This passage reports GI50 results from ChEMBL document CHEMBL1201862, “PubChem BioAssay data set” (2004).

Out of some 58,000 sequences screened, about 4,600 (7.9%) were called active. Cut-off read from the data, not from the text of the source: active = GI50 up to about 1.1 µM and inactive = higher. Only a selection was taken, and actives are over-represented in it overall. Measured potencies and affinities stand elsewhere.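 Grown in 96-well plates, cells were treated for 48 hours with each compound at five concentrations. Insufficient inhibition: endpoint recorded as highest concentration tested. GI50: concentration for 50% inhibition of growth.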

For this experiment, the system named is SW-620. Kind of experiment: NCI tumour cell line growth inhibition, 48 h.
For “[Bis(aminomethyl)dimethylsilane]dichloroplatinum (II), CHEMBL2146201”, the GI50 was determined as 4860 nM.

With “[Bis(aminomethyl)pentamethylenesilane]dichloropaltinum(II), CHEMBL2146202”, the GI50 stood at 6700 nM.

In turn, “[Bis(aminomethyl)diethylsilane]tetrachloroplatinum(IV), CHEMBL2146203” registered a GI50 of 483 nM.

“[Bis(aminomethyl)pentamethylenesilane]tetrachloropaltinum(IV), CHEMBL2146204” had a GI50 of 1060 nM.

Take “cis-Bis[[(trimethylsilyl)methyl]amino]tetrachloroplatinum(IV), CHEMBL2146191”: the GI50 came out at 2400 nM.

Regarding “[Bis(aminomethyl)ethylmethylsilane]tetrachloroplatinum(IV), CHEMBL2146192”, the GI50 worked out at 1020 nM.

“[Bis(aminomethyl)dimethylsilane]tetrachloroplatinum(IV), CHEMBL2146190” yielded a GI50 of 1890 nM.

In turn, “[Bis(aminomethyl)tetramethylenesilane]tetrachloropaltinum(IV), CHEMBL2146189” registered a GI50 of 1490 nM.

Regarding CISPLATIN, CHEMBL11359, the GI50 is 3870 nM.

“mu-(1,7-nanodiamine-N,N')bis-(cis-aminedichloroplatimum (II)), CHEMBL2146215” came in with a GI50 of 32100 nM.

On to “[Bis(aminomethyl)tetramethylenesilane]dichloropaltinum(II), CHEMBL2146205”, for which the GI50 worked out at 5160 nM.
